An excerpt weighted towards active compounds, which were near 18% of everything screened.
Six1-Eya2 inh = qHTS Assay for Inhibitors of the Six1/Eya2 Interaction; 360,000 tested, 0.56% active; AlphaScreen GST-Six1/His-Eya2 binding, biochemical; hits give low values; Homeobox protein SIX1 (Homo sapiens) + Protein phosphatase EYA2 (Homo sapiens), …; AID 651725, 2012; activity change, % (concentration not given with the values); in the data active = activity change below about -65%; inconclusive = mostly about -30% to -63%
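Homogeneous AlphaScreen proximity assay pairing GST-Six1 with His-tagged Eya2 (added as 5X mix: 250 nM and 500 nM) in 50 mM Tris pH 8.0, 300 mM NaCl, 1 mM TCEP. Glutathione donor and nickel acceptor beads; 1 h, 37 °C, dark.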
TDP1 inh = qHTS Assay for Inhibitors of Tyrosyl-DNA Phosphodiesterase (TDP1). Tyrosyl-DNA phosphodiesterase 1 (Homo sapiens), Q9NUW8. recombinant TDP1, AlphaScreen DNA substrate cleavage. Potency, µM (doses to about 130 µM), hits mostly inhibitors. 350,000 tested, 0.28% active. AID 485290, 2010; also: nearly all actives have a fitted effect of over 40% in size
Target sequence (Q9NUW8 whole entry, looked up): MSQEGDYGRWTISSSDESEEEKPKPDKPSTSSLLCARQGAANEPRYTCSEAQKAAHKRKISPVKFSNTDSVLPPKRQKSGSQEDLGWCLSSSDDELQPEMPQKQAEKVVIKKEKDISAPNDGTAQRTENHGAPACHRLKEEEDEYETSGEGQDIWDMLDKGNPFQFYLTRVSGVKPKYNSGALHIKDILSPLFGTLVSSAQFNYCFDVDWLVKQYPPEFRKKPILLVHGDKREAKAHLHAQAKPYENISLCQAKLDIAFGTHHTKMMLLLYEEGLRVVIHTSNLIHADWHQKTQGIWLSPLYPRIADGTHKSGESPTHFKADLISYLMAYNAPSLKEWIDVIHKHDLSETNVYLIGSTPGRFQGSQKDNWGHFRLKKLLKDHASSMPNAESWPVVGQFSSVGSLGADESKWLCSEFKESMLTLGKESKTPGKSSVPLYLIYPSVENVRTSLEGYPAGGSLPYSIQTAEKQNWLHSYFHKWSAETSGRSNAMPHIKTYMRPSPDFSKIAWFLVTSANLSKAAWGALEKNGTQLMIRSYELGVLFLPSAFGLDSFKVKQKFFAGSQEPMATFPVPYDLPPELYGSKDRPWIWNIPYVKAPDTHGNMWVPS
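Signal: AlphaScreen proximity between streptavidin donor and anti-FITC acceptor beads on intact substrate. Reaction: Tdp1 1 nM, substrate 15 nM final, 5 min RT after 15 min compound preincubation.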
CtBP-E1A inh = qHTS Assay for Inhibitors of the CtBP/E1A Interaction; AlphaScreen GST-E1A/His-CtBP binding, 1536-well; hits give low values; activity change, % (concentration not given with the values); 340,000 tested, 0.49% active; in the data active = activity change below about -65%; inconclusive = mostly about -30% to -63%
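Homogeneous bead-based format: GST-tagged E1A captured on glutathione donor beads, His-tagged CtBP on nickel acceptor beads; compounds precede bead addition by 2 h at 37 °C.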
IL1B secr inh = qHTS for Inhibitors of Inflammasome Signaling: IL-1-beta AlphaLISA Primary Screen. activity change, % at 57.5 µM. 360,000 tested, 4.7% active. AID 743279, 2014. THP-1 LPS/ATP IL-1B secretion, AlphaLISA, 16 h; hits give low values; in the data active = activity change below about -50%; inconclusive = mostly about -30% to -49%
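Secreted IL-1B measured by AlphaLISA bead assay after 16 h compound exposure of THP-1 cells; compounds (final up to 57.5 uM) added 1 h before LPS (250 ng/mL) and ATP (1.25 mM) stimulation; lower signal means less secretion.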
DT40 TDP1 CPT = qHTS for Inhibitors of human tyrosyl-DNA phosphodiesterase 1 (TDP1): qHTS in cells in presence of CPT. chicken DT40 Tdp1-/-;hTDP1 cells + 20 nM CPT, ATP luminescence, 48 h. Potency, µM (top dose mostly 46.2 µM), usual class: inhibitors. 420,000 tested, 12% active. AID 686979, 2013; also: nearly all actives have a fitted effect of over 55% in size
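Chicken DT40 Tdp1-/- cells stably complemented with human TDP1 were seeded at 400 cells/well in medium containing 20 nM camptothecin, exposed to pin-transferred compounds, and grown at 37 °C for at least 48 hr. Viability was read as ATP luminescence.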
DT40 TDP1 no CPT = qHTS for Inhibitors of human tyrosyl-DNA phosphodiesterase 1 (TDP1): qHTS in cells in absence of CPT. DT40 Tdp1-/- hTDP1 cells, no CPT, ATP luminescence, 48 h. Potency, µM (top dose mostly 46.2 µM), most hits filed as inhibitors. 420,000 tested, 15% active; also: nearly all actives have a fitted effect of over 55% in size
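Compound effects on proliferation are scored in DT40 Tdp1-/-;hTDP1 cells in the absence of CPT. ATP levels (CellTiter-Glo luminescence) are recorded after a ≥48 hr, 37 °C incubation.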
Numbers stand for hits; - = inactive; ? = inconclusive; . = not tested or not shown; [ ] = dose if it differs, or a comment. Unless noted, calls follow the shape of the dose curve; as a rule, active = well fitted curve in the direction sought with a large enough effect; inconclusive = small, poorly fitted or top-dose-only effect, or another doubt; inactive = no such curve, though single readings can be large; an effect the other way counts as inactive or inconclusive.

SMILES	Six1-Eya2 inh	TDP1 inh	CtBP-E1A inh	IL1B secr inh	DT40 TDP1 CPT	DT40 TDP1 no CPT
COCCn1c(SCC(=O)NCc2ccccc2)nc2ccccc21	-	-	-	-	-	-
Cc1ccc(C(=O)CSC2=C(C#N)C(c3ccco3)C3=C(CCCC3=O)N2)cc1 (stereo not given)	-	-	-	-	3.3µM	3.3µM
O=C(C[C@H]1C(=O)N(C2CCCCC2)C[C@@H]1Cc1ccccc1)Nc1ccccc1	-	.	-	?	?	16µM
Cc1cc(/C=C(\C#N)C(=O)N2CCCCC2)cc(C)c1O	-	.	-	-	18µM	26µM
O=C(CCC(=O)N(CC(=O)NC1CCCCC1)c1ccccc1F)Nc1nccs1	-	-[0.0935 µM]	-	-	-	-
O=C(Cc1ccc(NC(=O)N2CCCCc3ccccc32)cc1)NCc1ccccc1	.	-	.	.	23µM	23µM
COc1ccc(C(=O)NCCNc2nc3cc(C)cc(C)c3cc2C#N)nc1	-	.	-	-	-	-
O=C(C1CCCN(S(=O)(=O)c2cccc3nsnc23)C1)N1CCN(c2ccccc2F)CC1 (stereo not given)	.	-	.	.	18µM	15µM
Cc1cc(-c2ccc(S(=O)(=O)N3CCN(c4ccc(F)cc4)CC3)s2)on1	-	-	-	-	-	-
COc1ccc(N2CCN(CCCNC(=O)Nc3ccccc3Cl)CC2)cc1	.	-	.	.	?	21µM
CCC1(C)Cc2ccccc2-c2[nH]c(=S)[nH]c(=O)c21 (stereo not given)	-	.	-	-	-	-
CCOc1ccc(NC(=O)c2ccc3c(=O)n4nc(Nc5ccccc5C)sc4nc3c2)cc1	.	-	.	.	?	6.5µM
COc1ccc(N(CC(=O)NC2CCCCCC2)S(=O)(=O)c2ccc(C)cc2)cc1OC	-	-	-	-	-	-
Cc1nc(NC(=O)c2ccco2)sc1-c1csc(Nc2ccc(Cl)cc2)n1	-	-	.	-	20.6µM	16.4µM
CCOC(=O)c1ccc(NC(=O)c2c(N)n(Cc3ccccc3)c(=O)[nH]c2=O)cc1	-	.	-	-	16µM	-
COC1C=CC(CNC(=O)c2cc3c(=O)n4cccc(C)c4nc3n2C)(OC)O1 (stereo not given)	-	-	-	-	16.4µM	-
CC(C)CNC(=O)NC(=O)CSc1nc2ccccc2n1CC(C)C	-	-	-	-	?	23.1µM
CN(C)c1ccc(N=Nc2ccnc3ccccc23)cc1	.	.	.	.	?	22µM
CCn1nccc1C(=O)Nc1ccc(Cl)cc1Cl	-	-	-	.	-	-
CCOC(=O)Nc1ccc2c(c1)Sc1ccccc1N2C(=O)CCN1CCOCC1	-	-	-	-	-	-
CNC(=O)/C=C1\NC(C)(C)Cc2c1ccc1ccccc21	-	-	-	-67	21µM	21µM
CCc1c(C2(O)CCCCC2)[nH]c2cnccc12	-	-	-	-	?	18µM
COc1ccc(NS(=O)(=O)c2ccc(N3CCCCC3)c(N)c2)cc1	-	-	.	-	2.59µM	1.3µM
COc1ccccc1CNc1nc(NCc2ccc(NC(C)=O)cc2)c2sccc2n1	-	.	-	-	?	-
CC(=O)NC(CC(=O)NCCOc1ccccc1F)c1ccccc1 (stereo not given)	-	-	-	-	-	-
O=C(c1ccc(CS(=O)(=O)c2ccc(Br)cc2)o1)N1CCN(c2ccccn2)CC1	-	-	-	-	-	?
CCCCCCCC(=O)CC[C@@H]1[C@@H](C/C=C\CCCC(=O)OC(C)C)[C@@H](O)C[C@H]1O	.	.	.	.	7.5µM	7.5µM
CCOc1cc2c3c(c1)C1(Nc4ccccc4S1)C(=O)N3C(C)(C)CC2C (stereo not given)	?	-	?	-	18µM	?
COc1ccc(CC(=O)NC2CCN(CC(=O)N3CCCc4ccccc43)CC2)cc1OC	-	-	-	-	-	3.7µM
CC(=O)Nc1ccc(C)cc1	-	-	-	-	-	-
